Drawing on PubChem BioAssay AID686940 (The Scripps Research Institute Molecular Screening Center, 2013), this text covers inhibition for 55 compounds.

Structures are written as SMILES. In all, about 370,000 compounds went through this assay and about 2,600 (0.7%) were called active.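 Rule for the calls: active = inhibition above a per-plate cutoff, mean inhibition of test wells between control levels plus 3 SD (cut at about 38% in these data); inactive = the rest.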 The full list was thinned out, with actives kept by preference.

In this experiment the target is COUP transcription factor 2 (Homo sapiens) (UniProt P24468). Nature of the experiment: NR2F2 transcriptional activity inhibitors, primary screen, cell-based, luciferase reporter, HEK293T, luminescence (AID 686940).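 Note: cells cotransfected with COUP-TFII expression vector driving the NGFI-A reporter; 0% = median of COUP-TF2 test wells and 100% = reporter-only cells.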 Conditions: HEK293T NGFI-A luciferase reporter, at 8.6 µM, hits give high values. Background: A reporter such as luciferase makes a cellular process visible.
Chain of COUP transcription factor 2 (Homo sapiens) (P24468 whole entry, looked up): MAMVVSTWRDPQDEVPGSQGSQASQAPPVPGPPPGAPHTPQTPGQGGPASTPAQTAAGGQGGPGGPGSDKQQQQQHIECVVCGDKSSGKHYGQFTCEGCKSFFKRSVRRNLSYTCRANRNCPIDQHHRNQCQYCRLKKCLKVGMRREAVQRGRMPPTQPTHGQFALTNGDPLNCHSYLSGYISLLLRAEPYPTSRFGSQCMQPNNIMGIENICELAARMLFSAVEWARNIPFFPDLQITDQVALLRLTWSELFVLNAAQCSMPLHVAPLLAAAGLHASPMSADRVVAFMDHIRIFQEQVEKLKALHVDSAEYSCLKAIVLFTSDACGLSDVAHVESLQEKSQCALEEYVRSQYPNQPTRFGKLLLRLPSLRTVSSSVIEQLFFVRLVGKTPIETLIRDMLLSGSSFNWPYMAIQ
Take `CCC(=O)Nc1ccc2c(c1)C(=O)N(C)[C@@H]1CC[C@@H](CC(=O)NCCc3ccccc3)O[C@H]1CO2`: the inhibition (commonly the drop in the measured response relative to a control, in per cent) was 19% (inactive).
The result for `Cc1ccccc1CS(=O)(=O)Cc1ccc(C(=O)Nc2ccc(Cl)cc2)o1` reads 60.1% (active).
Turning to `COC(=O)c1cccc(Cn2ccc3ccc(-c4ccc5ccn(C(=O)C6CCCCC6)c5c4)cc32)c1`, the inhibition is -12.6% (inactive).
As to `COc1ccc2c(c1)CN1CN(CCc3ccccc3)S(=O)(=O)CC21` (stereo not given), the inhibition was 16% (inactive).
To `Cc1nc(C(=O)NCc2ccccc2)sc1C1(C)CC(c2cccnc2)=NO1` (stereo not given) belongs 37.6% (active); to `CCCCN1C(=O)C(=O)N(CC(=O)Nc2cccc(C(C)=O)c2)C1=O`, 0.73% (inactive); to `N#Cc1ccc(OC[C@@H](O)CN2CCC(C(O)(c3ccccc3)c3ccccc3)CC2)c(F)c1`, -4.45% (inactive).
As to `CC(O)(c1cccc(F)c1)c1nc(-c2ccc3c(c2)OCO3)cs1` (stereo not given), the inhibition was 8.11% (inactive).
To `O=C(NCc1cccc(C(F)(F)F)c1)c1cccc(S(=O)(=O)N2CCN(Cc3ccccc3)CC2)c1` belongs -3.7% (inactive).
To `CN(C(=O)CN1CCN(c2cc(-c3ccc(OCc4ccccc4)cc3)ncn2)CC1)c1ccccc1` belongs 60.6% (active); to `CCCC[C@H]1C2CC(OC(=O)NCc3ccccc3)C(C2)[C@H]2CCCCN21` (stereo not given in full), 2.27% (inactive); to `COc1ccc(Cn2cc(CN3[C@@H](CC(C)C)COc4cc(Br)ccc4S3(=O)=O)nn2)cc1`, 0.76% (inactive).
The result for `CCOC(=O)N1CCN(C(=O)C2CCN(Cc3ccc(OC)cc3OC)CC2)CC1` reads 5.07% (inactive).
Turning to `CC(=O)OC12CCCN(C1)/C(=C/c1ccncc1)C2` (stereo not given), the inhibition is 3.99% (inactive).
Regarding `CN1[C@H](Cc2ccccc2)COc2cccc(N3CCSCC3)c2S1(=O)=O`, the inhibition was 5.38% (inactive).
Consider `COC(=O)[C@]1(S(=O)(=O)c2ccccc2)C[C@@H]2ON=C(c3ccc(OC)cc3)[C@@H]2C1`, for which the inhibition was 3.59% (inactive).
To `COC(=O)[C@]12C[C@H](CC(=O)N3CCOCC3)C(=O)N(Cc3ccc(Cl)cc3Cl)C1=C[C@H](COCc1ccccc1)O[C@@H]2C` belongs -11.3% (inactive); to `CCOC(=O)c1ccc(NC(=O)Cn2cnc3cc(C)c(C)cc32)cc1`, 59.5% (active).
For `CN(C(=O)c1cccc(NC(=O)Cc2ccc(NC(=O)C3CCN(C(=O)C4CCCCC4)CC3)cc2)c1)C1CCC1`, the inhibition is -2.15% (inactive).
Turning to `CCN(CC)S(=O)(=O)c1ccc(N(C)Cc2cccc(OC)c2OC)nc1`, the inhibition is 1.36% (inactive).
The result for `C=CCOC/C=C/C#CCN(CC=C)Cc1ccc(OC)cc1OC` reads -4.38% (inactive).
With `O=C(CSc1nnc(-c2cccc(Cl)c2)n1Cc1ccco1)Nc1ccc(OCc2ccccc2)cc1`, the inhibition is -14.7% (inactive).
The result for `Cc1ccc(CSc2nnc(SCC(=O)NN=Cc3cc(Br)ccc3F)s2)cc1` reads -3.85% (inactive); that for `CC(CCN1CCC(C(O)(c2ccccc2)c2ccccc2)CC1)Oc1ccc(Cl)cc1` (stereo not given), 3.23% (inactive).
The result for `CCCCOCCCNC(=O)C[C@H]1C[C@@]2(C(=O)OC)C(=C[C@H](COCc3ccccc3)O[C@@H]2C)N(Cc2cccc3ccccc23)C1=O` reads 14.6% (inactive); that for `Clc1ccc(-n2c(SC/C=C/c3ccccc3)nnc2-c2ccco2)cc1`, 13.9% (inactive); that for `CCCOc1ccc(Cc2c(O)nc(SC)[nH]c2=O)cc1C`, 17.2% (inactive).
The result for `CCN(CC)P(=O)(C(NC(=O)OC)C(F)(F)C(F)(F)C(F)(F)C(F)F)N(CC)CC` (stereo not given) reads 98.4% (active); that for `COC(=O)[C@H](C(C)C)N(CCCc1cn(Cc2ccccc2)nn1)S(=O)(=O)c1ccc(F)cc1Br`, 9.49% (inactive).
Turning to `CCOC(=O)C1=C(CC)Nc2ccccc2N=C1N`, the inhibition was -4.65% (inactive).
The result for `COc1ccc(Nc2ncnc3ccc(Br)cc23)c(OC)c1` reads 39.9% (active); that for `FC(F)(F)c1cccc(Cn2ccc3ccc(-c4ccc5ccn(Cc6ccccc6)c5c4)cc32)c1`, 6.43% (inactive); that for `C/C(CCc1ccccc1)=N\NC(=O)c1ccc(CN2CCOCC2)cc1`, -14.4% (inactive).
For the compound `Cc1ccc(OCCCC(=O)N2CCOCC2)c(C)c1`, the inhibition is -6.33% (inactive).
With `CC(=O)Nc1ccc(-c2csc(NC(=O)Nc3ccccc3)n2)cc1`, the inhibition is 60.9% (active).
As to `c1csc(-c2nnc(SCc3nc4ccccc4[nH]3)o2)c1`, the inhibition was -10.7% (inactive).
In the case of `COc1ccc(CCNC(=O)COC(=O)Cc2cc(OC)c(OC)c(OC)c2)cc1`, the inhibition was 2.38% (inactive).
The result for `COC(=O)c1ccc(C(=O)NC2CC(C)(C)Cc3c2cnn3-c2ccc(F)cc2)nc1` (stereo not given) reads -4.63% (inactive); that for `O=C(N1CCOCC1)N1CC[C@H]2[C@H](CCCN2Cc2ccc(F)cc2)C1`, 6.77% (inactive); that for `O=C(c1ccco1)N(Cc1nc2ccccc2c(=O)[nH]1)C1CCCC1`, -0.35% (inactive).
With `CC(=O)N1CCCc2cc(S(=O)(=O)N3CCCC(C(=O)N4CCN(c5cccc(Cl)c5)CC4)C3)ccc21` (stereo not given), the inhibition is 76.9% (active).
On to `COC(=O)C12C=C3CC(c4ccccc4)=C3C(=O)N1Cc1[nH]c3ccccc3c1C2` (stereo not given), for which the inhibition was 5.87% (inactive).
Turning to `O=C(c1c(F)cccc1F)N1CCN(S(=O)(=O)c2ccc3c(c2)OCCO3)CC1`, the inhibition was 38.1% (active).
As for `O=C(CCc1ccccc1)NCCc1cccs1`, the inhibition was -20.7% (inactive).
To `OCCCNc1nccc(-c2cc(Nc3cccc(Cl)c3)ncn2)n1` belongs 44.6% (active); to `Oc1ccc(/C=C/c2c(F)cccc2F)c2cccnc12`, 14.9% (inactive); to `COc1cc(CCC(=O)Nc2ccncc2Cl)cc(OC)c1OC`, -12.9% (inactive).
The result for `COc1ccc(CN(CCN2CCOCC2)C(=O)c2ccc(C)cc2)cc1OC` reads -7.96% (inactive); that for `COc1ccc(NC(=O)CCCN2C(=O)C(c3ccccc3)Oc3cccnc32)cc1` (stereo not given), -1.91% (inactive).
As for `COc1ccc(C2(CNC(=O)Cc3ccc(OC)c(OC)c3)CCCC2)cc1`, the inhibition was -3.38% (inactive).
The result for `COc1cccc(CNC(=O)CNS(=O)(=O)c2ccc3nc(C)sc3c2)c1OC` reads 14.5% (inactive); that for `O=C(Nc1cc(Cl)cc(Cl)c1)OCCN1CCCC12CCC(c1ccccc1)CC2` (stereo not given), 2% (inactive).
Take `O=C(Nc1ccc(CN2CCOCC2)cc1)c1cc(Cl)ccc1Cl`: the inhibition was 5.94% (inactive).
To `Cc1nc(CNS(=O)(=O)c2ccc(Oc3ccccc3)cc2)cs1` belongs 50.2% (active); to `CC(C)(C)OC(=O)NCCc1ccccc1/C=C/S(=O)(=O)NCc1ccc(F)cc1`, 13.2% (inactive).
